JMJD2A Tudor inh = blocks the human JMJD2A Tudor domain; AlphaScreen JMJD2A-Tudor / H3K4me3 peptide binding; Potency, µM (titrated, usually from 114 µM), most hits filed as inhibitors; hit rate 4.4% among 390,000; AID 504339; also: nearly all actives have a fitted effect of over 50% in size
Six1-Eya2 blk = blocks human Six1 binding to Eya2. AlphaScreen GST-Six1/His-Eya2 binding, biochemical; hits give low values. activity change, % (test concentration not listed). Q15475+O00167. hit rate 0.56% among 360,000. AID 651725; in the data active = activity change below about -65%; inconclusive = mostly about -30% to -63%
Target sequence (O00167 whole entry, looked up): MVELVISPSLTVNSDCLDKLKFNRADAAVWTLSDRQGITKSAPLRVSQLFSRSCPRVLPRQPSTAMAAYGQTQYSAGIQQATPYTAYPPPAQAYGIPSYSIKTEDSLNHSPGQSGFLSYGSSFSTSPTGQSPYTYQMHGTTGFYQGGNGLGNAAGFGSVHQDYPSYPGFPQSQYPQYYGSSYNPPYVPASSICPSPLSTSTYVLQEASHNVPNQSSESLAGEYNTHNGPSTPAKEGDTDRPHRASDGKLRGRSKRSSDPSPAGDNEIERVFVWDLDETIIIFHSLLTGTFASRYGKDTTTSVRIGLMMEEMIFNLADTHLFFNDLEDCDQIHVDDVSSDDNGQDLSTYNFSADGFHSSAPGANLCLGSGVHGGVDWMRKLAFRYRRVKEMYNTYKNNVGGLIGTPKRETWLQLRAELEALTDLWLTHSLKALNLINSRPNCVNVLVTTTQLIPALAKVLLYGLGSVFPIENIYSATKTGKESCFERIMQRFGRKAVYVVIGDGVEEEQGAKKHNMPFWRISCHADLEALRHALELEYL
Target sequence (Q15475 whole entry, looked up): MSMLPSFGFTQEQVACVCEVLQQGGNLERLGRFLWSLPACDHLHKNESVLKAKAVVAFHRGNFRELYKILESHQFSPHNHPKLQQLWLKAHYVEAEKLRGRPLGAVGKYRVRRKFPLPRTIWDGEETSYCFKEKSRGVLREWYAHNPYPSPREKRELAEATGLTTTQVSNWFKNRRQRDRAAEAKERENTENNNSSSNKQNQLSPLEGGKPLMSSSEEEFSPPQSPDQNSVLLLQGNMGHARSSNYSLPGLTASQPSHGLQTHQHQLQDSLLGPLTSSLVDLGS
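AlphaScreen with GST-Six1 and His-Eya2 (5X mix: 250 nM and 500 nM), glutathione donor and nickel acceptor beads; buffer 50 mM Tris pH 8.0, 300 mM NaCl, 1 mM TCEP; 1 h at 37 C in the dark.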
BAZ2B block = inhibitors of human BAZ2B bromodomain | AlphaScreen BAZ2B-H3K14Ac peptide displacement | Potency, µM (titrated, usually from 114 µM), usual class: inhibitors | AID 504333 | Q9UIF8 | hit rate 4.4% among 360,000; also: nearly all actives have a fitted effect of over 60% in size
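Compounds, titrated to a top concentration of 110 uM, were incubated 30 min at room temperature with preformed BAZ2B/acetyl-K14 H3 peptide complex (50 nM each). Proximity signal was measured by AlphaScreen after 20 min with beads.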
HP1b chromo inh = blocks HP1-beta chromodomain binding to methylated histone tails. AlphaScreen HP1-beta / biotin-H3K9me3 peptide binding. Potency, µM (highest dose often 114 µM), usual class: inhibitors. AID 540317. hit rate 0.56% among 390,000. P83916; also: nearly all actives have a fitted effect of over 70% in size
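AlphaScreen: HP1-beta (50 nM) preformed 30 min with biotin-H3(1-18)K9me3 peptide (50 nM) in PBS pH 7.4, 0.01% Tween-20. Compound added for 30 min at RT, then streptavidin donor/nickel chelate acceptor beads (10 ug/mL) for 30 min.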
CtBP-E1A blk = inhibitors of CtBP/E1A interaction | AlphaScreen GST-E1A/His-CtBP binding, 1536-well; hits give low values | activity change, % (concentration not given with the values) | hit rate 0.49% among 340,000; in the data active = activity change below about -65%; inconclusive = mostly about -30% to -63%
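Homogeneous bead-based format: GST-tagged E1A captured on glutathione donor beads, His-tagged CtBP on nickel acceptor beads; compounds precede bead addition by 2 h at 37 °C.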
G9a inh = inhibitors of human histone lysine methyltransferase G9a. Potency, µM (titrated, usually from 102 µM), most hits filed as inhibitors. hit rate 8.8% among 350,000. G9a H3K9 monomethylation, AlphaScreen, 2 h. Q96KQ7. AID 504332; also: nearly all actives have a fitted effect of over 75% in size
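Using a bead-based AlphaScreen, monomethylated H3K9 product from 2 h room-temperature reactions (G9a 20 nM, peptide 500 nM, SAM 20 uM) was detected with 0.5 ug/mL rabbit anti-H3K9me1 antibody.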
A number is an active result; 0 = inactive; ? = inconclusive; - = not tested or not shown; ! = not active in a repeat; [ ] = dose if it differs, or a comment. The list is not random: actives were taken first. Their share in the collection is about 10%. Unless noted, calls follow the shape of the dose curve; as a rule, active = well fitted inhibition curve with a large enough effect; inconclusive = small, poorly fitted or top-dose-only effect; inactive = no such curve, though single readings can be large or run the other way.

SMILES	JMJD2A Tudor inh	Six1-Eya2 blk	BAZ2B block	HP1b chromo inh	CtBP-E1A blk	G9a inh
COc1ccccc1C(c1c(O)cc(C)n(Cc2ccco2)c1=O)N1CCCCC1 (stereo unspecified)	0	-	0	0	-	0
CN(C)S(=O)(=O)c1cccc(NC(=O)c2ccncc2)c1	0	0	0	0	0	0
Cc1cc(Cl)ccc1Oc1ncnc2onc(C)c12	0	0	0	0	-	0
CN(C(=O)c1nc(-c2cccc(F)c2)n2c1CCCCC2)c1ccccc1F	0	-	0	0	-	0
O=C1CN(C(=O)CNCc2ccccc2)c2ccccc2N1	3.5µM	0	50µM	?	0	35µM
CCOc1cc(/C=N\NC(=O)OC(C)(C)C)ccc1OC(=O)c1ccco1	20µM	0	-	0	0	0
O=C1c2ccccc2C(Nc2cccnc2)N1Cc1ccccc1 (stereo unspecified)	0	0	?	0	0	25µM
Fc1ccccc1/C=N/n1cc(-c2ccccc2)[nH]c1=S	13µM	0	0	0	0	?
CN(CCCNC(=O)c1cccc(N2CCCC2=O)c1)c1ccccc1	0	0	0	0	0	8.9µM
O=C(COC(=O)/C=C/c1cccc(F)c1)Nc1ccc(Cl)cn1	0	0	0	0	0	0
O=Cc1c(N2CCC3(CC2)OCCO3)nc2ccccn2c1=O	0	0	0	0	0	0
O=C(NO)c1ccccc1O	0	0	?	0	0	2µM
NC(=S)N=Nc1c(O)[nH]c2c(Cl)cc(Cl)cc12	0	?	-	0	?	-
COC(CC(=O)NNC(=S)Nc1ccc(Cl)cc1)OC	0	0	0	0	0	0
CCCCN(CC)CCCNC(=S)Nc1ccc2nc(N3CCN(CC)CC3)cc(C)c2c1	0	0	0	0	0	50µM
CCOc1ccc(S(=O)(=O)N2CCCCC2)cc1NC(=O)Cc1cccs1	0	0	0	0	0	16µM
O=S(=O)(Nc1cccc2ccccc12)c1ccccc1	0	0	0	0	0	-
COc1ccc2c(Sc3ccc(C)cc3)c(C(=O)NCc3ccc(F)cc3)[nH]c2c1	0	-	0	0	-	?
C#CCOc1ccc(/C=C2/C(=O)ON=C2C)cc1Br	0	0	0	0	0	35µM
S=c1[nH]nc(COc2ccccc2)n1/N=C/c1ccc(Cl)cc1	0	0	0	0	0	7.08µM
NNCCc1ccccc1	79µM	0	0	0	0	19µM!
O=c1c2cc(F)ccc2[nH]c(=S)n1CCCN1CCOCC1	0	0	0	0	0	50µM
CNC(=O)COc1ccc(S(=O)(=O)N2CCCC2)cc1	11µM	0	0	0	0	0
COc1ccc(CSc2nnc(N)s2)cc1F	0	0	0	0	0	45µM
ON=C1c2cc(OCCN3CCCCC3)ccc2-c2ccc(OCCN3CCCCC3)cc21	?	0	?	0	0	-
SMILES	JMJD2A Tudor inh	Six1-Eya2 blk	BAZ2B block	HP1b chromo inh	CtBP-E1A blk	G9a inh
O=C(O)CCCCCN1C(=O)/C(=C\c2ccc(-c3ccc(Cl)cc3)o2)SC1=S	32µM	0	?	40µM	0	?
CCCCNC(=O)CC(NS(=O)(=O)c1ccc(C)cc1)c1ccco1 (stereo unspecified)	0	0	0	0	0	0
Cc1nc2nncn2c(Nc2ccc(F)cc2)c1C	0	-	0	0	-	0
Cc1cccc(C)c1NC(=O)c1sccc1SCC#N	0	0	0	0	0	11µM
Cc1ccc(N(CC(O)CN2CCCCC2)S(=O)(=O)c2ccccc2)cc1 (stereo unspecified)	?	0	0	0	0	0
CC1(C)CC(=O)c2cc(C(=O)O)c(=O)n(-c3ccccc3)c2C1	0	-87	0	0	0	0
CCOC(=O)C1(Cc2ccccc2C(F)(F)F)CCN(C(C)CCn2cccn2)CC1 (stereo unspecified)	0	0	45µM	0	0	-
